An excerpt weighted towards active compounds, which were near 3.3% of everything screened.
DRD3 agonist = qHTS of D3 Dopamine Receptor Agonist: qHTS. AID 652048, 2013. 0.58% of 410,000 active. max activation, %. D(3) dopamine receptor (Homo sapiens), P35462. D3R DiscoveRx beta-arrestin cells, luminescence, 90 min; in the data active means max activation above about 30%
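Cells at 1500/well, incubated overnight, then treated with pinned compounds (dopamine as control) for 90 min at 37 degrees C. DiscoveRx reagent added for 30 - 60 minutes at room temperature; luminescence read.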
PI5P4K alpha inh = qHTS for Inhibitors of phosphatidylinositol 5-phosphate 4-kinase (PI5P4K); Phosphatidylinositol 5-phosphate 4-kinase type-2 alpha (Homo sapiens), P48426; PI5P4Kalpha enzyme, ADP-Glo luminescence, 60 min; hits give low values; max response, %; 1.2% of 330,000 active; active means max response of -50% or lower; inconclusive means between -30% and -50%; inactive means -30% or higher; further: value at the top dose of about 77 µM
Target sequence (P48426 whole entry, looked up): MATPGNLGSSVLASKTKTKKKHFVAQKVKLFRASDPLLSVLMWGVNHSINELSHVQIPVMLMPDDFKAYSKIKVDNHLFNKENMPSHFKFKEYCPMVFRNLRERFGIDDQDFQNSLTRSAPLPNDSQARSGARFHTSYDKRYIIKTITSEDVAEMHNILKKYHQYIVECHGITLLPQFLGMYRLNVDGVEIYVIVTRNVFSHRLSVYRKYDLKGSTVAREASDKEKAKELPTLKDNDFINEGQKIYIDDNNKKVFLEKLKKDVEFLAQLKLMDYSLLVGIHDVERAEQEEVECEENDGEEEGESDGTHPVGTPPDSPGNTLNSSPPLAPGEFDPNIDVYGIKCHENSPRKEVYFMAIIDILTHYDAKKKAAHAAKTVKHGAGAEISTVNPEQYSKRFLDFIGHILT
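Luminescence from ADP-Glo served as readout of PI5P4Kalpha activity in a qHTS format. Reaction: enzyme, substrate, compound, ATP at 5 microM final, 60 min at RT.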
DRD3 antagonist = qHTS of D3 Dopamine Receptor Antagonist: qHTS. max response, negative = inhibition, %. D(3) dopamine receptor (Homo sapiens), P35462. D3R cells, DiscoveRx beta-arrestin luminescence, antagonist mode; hits give low values. 2.5% of 360,000 active; in the data active means max response below about -50%; inconclusive means no clear call, values can overlap the other calls
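Cells plated overnight at 1500 cells/well, then exposed to library compounds with dopamine controls for 90 minutes at 37 degrees C. DiscoveRx reagent added for 30–60 minutes at room temperature; luminescence read, quantitative HTS format.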
LDHA inh = qHTS assay for inhibitors of human lactate dehydrogenase; purified LDHA, NADH/diaphorase-resazurin fluorescence; hits give low values; activity change, % (values are at about 110 or 230 µM); L-lactate dehydrogenase A chain (Homo sapiens), P00338; 0.15% of 480,000 active; in the data active means activity change below about -30%; inconclusive means mostly about -25% to -30%
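Enzyme activity of human lactate dehydrogenase 5 (2 nM; 0.06 mM NADH, 0.2 mM pyruvate, 5 min, RT) is measured via a resazurin/diaphorase fluorescence readout of residual NADH.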
PI4K2A inh = qHTS for small molecular inhibitors of PI4K2A. activity change, negative = inhibition, % at 76.9 µM. purified PI4K2A, ADP-Glo luminescence, 1 h; hits give low values. 0.13% of 420,000 active. Phosphatidylinositol 4-kinase type 2-alpha (Homo sapiens), Q9BTU6; in the data active means activity change below about -50%; inconclusive means mostly about -30% to -49%
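In this quantitative HTS, ADP production by PI4K2A was quantified luminescently after 1 h at ambient temperature; 100 microM adenosine served as plate-quality control.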
Of the large screens only hits and unclear results are named; the others gave an inactive call.

CC(OC(=O)c1ccc2c(c1)NC(=O)CS2)C(N)=O (stereo not given)	none (no result: DRD3 agonist, PI5P4K alpha inh, DRD3 antagonist, PI4K2A inh)
COc1cccc(COc2ccccc2C2Nc3ccc(Br)cc3C(=O)N2NC(=O)c2ccncc2)c1 (stereo not given)	DRD3 antagonist -55.3
CCCCN1CCC(CN2C(=O)C(=O)NC[C@@H]2Cc2ccccc2)CC1	none
CCc1c(C)sc(NC(=O)/C=C/C(=O)O)c1C#N	none (no result: DRD3 agonist, PI5P4K alpha inh, DRD3 antagonist, PI4K2A inh)
CC1CC(C)(C)N(C(=O)CN2C(=O)c3ccccc3C2=O)c2ccccc21 (stereo not given)	none (no result: PI5P4K alpha inh)
CCN1CCN(c2nc(Nc3ccc(OC)cc3)nc(N)c2[N+](=O)[O-])CC1	DRD3 antagonist -53.5
O=C(N1CCN(C/C=C/c2ccccc2)CC1)C(F)(F)F	none (no result: DRD3 agonist, PI5P4K alpha inh, DRD3 antagonist, PI4K2A inh)
COc1ccc(-n2c(COc3cccc4ccccc34)nnc2SC(C)C(=O)O)cc1 (stereo not given)	PI5P4K alpha inh -96.9
Cc1cc(NC(=O)c2ccc(Br)o2)no1	none (no result: DRD3 agonist, PI5P4K alpha inh, DRD3 antagonist, PI4K2A inh)
O=C(CCn1c(=O)sc2ccccc21)NCCC1=CCCCC1	DRD3 antagonist -108 (no result: PI5P4K alpha inh)
O=C(C[n+]1ccccc1)Nc1cc(C(F)(F)F)ccc1Cl	DRD3 antagonist -58
COc1cccc(C(=O)Oc2cc3c4c(c2)C(C)=CC(C)(C)N4C(=O)C3=O)c1	DRD3 antagonist inconclusive (no result: PI5P4K alpha inh)
CCn1c(CC(=O)Nc2ccccc2Cl)nnc1SCC(=O)NC1CCCC1	none
Fc1ccc(-n2nnnc2-c2cnc(-c3cccs3)nc2C(F)(F)F)cc1	DRD3 agonist 44 (no result: PI5P4K alpha inh)
O=[N+]([O-])c1cccc(/C=C/c2nc(C=Nc3ccccc3)c(O)o2)c1	DRD3 agonist 31 (no result: PI5P4K alpha inh)
Clc1ccc(COc2cccc(CNCc3ccncc3)c2)cc1	DRD3 agonist 40.3
CC1=CC(C)(C)n2c(O)c(C3=NC(=S)NC3=O)c3cc(OC(=O)c4cccc5ccccc45)cc1c32	DRD3 antagonist -57.7
COc1ccc(C(=O)Nc2nc(C)c(C(=O)N(C)C)s2)c(OC)c1	none (no result: DRD3 agonist, PI5P4K alpha inh, DRD3 antagonist, PI4K2A inh)
O=C(CN1C(=O)S/C(=C\c2ccccn2)C1=O)Nc1ccccc1	none
CCOCCCNC(=S)NC1CCCC1	none (no result: DRD3 agonist, PI5P4K alpha inh, DRD3 antagonist, PI4K2A inh)
Nc1ccc2oc3ncccc3c(=O)c2c1	DRD3 antagonist -97.9 (no result: PI5P4K alpha inh)
COc1ccc(NS(=O)(=O)c2cc(C)ccc2OC)cc1OC	DRD3 antagonist -58.0
CN1C/C(=C/c2cccnc2)C(=O)/C(=C/c2cccnc2)C1	DRD3 antagonist -55.3
CCN1CCN(c2nc(Nc3ccccc3)nc(N)c2[N+](=O)[O-])CC1	none
CCC(C(=O)NCc1ccccc1)n1nc(C)c2sc3ccccc3c2c1=O (stereo not given)	none (no result: PI5P4K alpha inh, DRD3 antagonist)
O=C(CN1CCN(Cc2ccccc2)CC1)Nc1ccc2c(c1)CCC2	none
Cc1ccc(C(=O)O)cc1-c1ccc(/C=C2\SC(=O)N(CC(=O)Nc3ccccc3)C2=O)o1	PI5P4K alpha inh -56
NS(=O)(=O)c1ccc(NC(=S)NC(=O)c2ccc(-c3ccccc3)cc2)cc1	DRD3 agonist 38.3
O=C1NC[C@H](Cc2ccccc2)N(CC2CCN(CCCCc3ccccc3)CC2)C1=O	DRD3 antagonist -50
CNS(=O)(=O)c1ccc(CCC(=O)N2CCN(c3ccccc3OC)CC2)cc1	DRD3 agonist 37
S=C1NC[C@H](Cc2ccccc2)N1CC1CCN(CCCCc2ccccc2)CC1	DRD3 antagonist -93
C[N+]1(C2CCC3CCC2C3O)CCCC1 (stereo not given)	none
O=C(O)/C=C\C(=O)Nc1cc(O)ccc1[N+](=O)[O-]	PI5P4K alpha inh -74.7, DRD3 antagonist inconclusive
CN1C(=O)COc2ccc(NC(=O)C(=O)NC3CCCC3)cc21	none (no result: DRD3 agonist, PI5P4K alpha inh, DRD3 antagonist, PI4K2A inh)
O=c1c(-c2nc3ccccc3s2)cccn1Cc1ccc(Cl)cc1	DRD3 agonist 56.3 (no result: PI5P4K alpha inh)
CCSc1cc(C2C(C#N)=C(N)OC(C)=C2C(=O)OC)c(C)o1 (stereo not given)	DRD3 antagonist -67
O=C(CSc1nc2ccccc2o1)NC1CCCCCC1	none (no result: DRD3 agonist, PI5P4K alpha inh, DRD3 antagonist, PI4K2A inh)
COc1cccc(NC(=O)C(OC(=O)/C=C/c2ccc3c(c2)OCO3)c2ccccc2)c1 (stereo not given)	DRD3 antagonist -55
COc1ccccc1CCc1nnc(CCC(=O)NCC[C@@H]2C[C@@H]3C=C[C@H]2C3)o1	DRD3 antagonist -61.7
C=CCOC(=O)/C(=C\c1ccc(OC)cc1)NC(=O)c1ccco1	DRD3 antagonist -50.8
CC(C)(C)c1cnnn1-c1ccc(/C=N/Nc2ccc([N+](=O)[O-])cc2)cc1	DRD3 antagonist -57
Cc1cccc(NC(=O)Nc2ccc(Oc3c(F)c(F)c(F)c(F)c3F)cc2)c1	DRD3 antagonist -116.8 (no result: PI5P4K alpha inh)
CC1CCN(C(=O)CN2CCN(c3nc(C(C)C)c4c(c3C#N)CCC4)CC2)CC1	none (no result: DRD3 agonist, PI5P4K alpha inh, DRD3 antagonist, PI4K2A inh)
O=[N+]([O-])c1cnc(Sc2ccncn2)s1	DRD3 antagonist -125
CCCCC/C=C\C/C=C\CCCCCCCC(=O)O	none (no result: PI5P4K alpha inh, DRD3 antagonist, LDHA inh, PI4K2A inh)
Cc1ccc(SCc2cn3c(C)csc3n2)cc1	DRD3 antagonist -53 (no result: PI5P4K alpha inh)
CCN(CCCNc1cc2c(c(N)c1S(=O)(=O)O)C(=O)c1ccccc1C2=O)c1ccccc1	PI5P4K alpha inh -56, DRD3 antagonist inconclusive, PI4K2A inh inconclusive
Oc1c(Br)cc(Br)cc1/C=N/c1nc2c(s1)CCCC2	PI5P4K alpha inh -54
CC(N=Cc1cc([N+](=O)[O-])ccc1O)c1ccccc1 (stereo not given)	PI5P4K alpha inh inconclusive, DRD3 antagonist -52.0
CN1CCCC(CC2Oc3ccccc3Sc3ccccc32)C1 (stereo not given)	DRD3 antagonist -84
Cc1nc(Nc2cccc(C(F)(F)F)c2)nc2c1C(=O)CC(C)C2 (stereo not given)	none
S=C(NCCCN1CCOCC1)NCCCN1CCOCC1	none
COc1ccccc1N1CCN(C(=O)CCc2ccccc2)CC1	none
CCCCN(CCCC)Cc1cc(=O)oc2cc(C)c(O)cc12	none (no result: DRD3 agonist, PI5P4K alpha inh, DRD3 antagonist, PI4K2A inh)
CC(C)NC(=O)COC(=O)c1cc(-c2ccc(Cl)s2)nc2ccccc12	none (no result: DRD3 agonist, PI5P4K alpha inh, DRD3 antagonist, PI4K2A inh)
CCOC(=O)c1c(NC(=O)C2=C(C)NC(=S)NC2c2ccc(F)cc2)sc(C)c1C (stereo not given)	none

Assay outcomes as filed in PubChem.
